Our source for the Potency values is PubChem BioAssay (Tox21).

Assay [1] can be described thus: qHTS assay for small molecules that induce genotoxicity in human embryonic kidney cells expressing luciferase-tagged ATAD5 (AID 651632). Note: nearly all actives have a fitted effect of over 15% in size. A digest of the protocol:
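HEK293T cells carrying luciferase-tagged ATAD5 were given compound or DMSO vehicle and incubated 16 hr at 37C, 5% CO2. Luciferase activity was read after 30 min at room temperature with Amplite; a rise signals genotoxic stress.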
A general note: Quantitative high-throughput screening tests each substance at several concentrations.

Assay [2] can be described thus: qHTS assay for small molecules that induce genotoxicity in human embryonic kidney cells expressing luciferase-tagged ATAD5 - cell viability (AID 651634; calls by dose curve; note: nearly all actives have a fitted effect of over 25% in size; note: potency is the fitted concentration of half-maximal effect). A digest of the protocol: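 HEK293T cells carrying luciferase-tagged ATAD5, 2,000 cells/well, exposed to compound for 15.5 hr at 37C. Viability read as live-cell protease activity by CellTiter-Fluor fluorescence after 30 min at 37C.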

The nature of assay [3]: qHTS assay for small molecule disruptors of the mitochondrial membrane potential (AID 720635). Note: potency is the fitted concentration of half-maximal effect. In short, it runs like this:
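Mitochondrial membrane potential tracked with Mito-MPS dye, red aggregates (ex 540/em 590 nm) against green monomers (ex 490/em 535 nm). Compound treatment 1 hr at 37C, dye 30 min in HepG2.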

A short description of assay [4]: qHTS assay to test for compound auto fluorescence at 590 nm (red) in HepG2 cells (AID 720674). In short, it runs like this: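 Red autofluorescence (Ex/Em 540/590 nm, Rose Bengal sodium equivalents) was measured in HepG2 cells, 2,000 per well in MEM plus 10% FBS, plated overnight at 37 C. Readings were taken 1 hr after adding 23 nL compound or DMSO, at 37 C and 5% CO2.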

A short description of assay [5]: qHTS assay to test for compound auto fluorescence at 535 nm (green) in HepG2 cells (AID 720675).
Assay [6] can be described thus: qHTS assay to test for compound auto fluorescence at 460 nm (blue) in HEK293 cells (AID 720678). A digest of the protocol: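 Blue-channel (Ex/Em 405/460 nm) intensity measured in HEK293 cultures after overnight compound exposure at 37C; signal expressed relative to triamterene. Cells plated 2,000 per well in 10% dialyzed FBS medium and allowed 4-5 hr to attach.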

Assay [7] is described as follows: qHTS assay to test for compound auto fluorescence at 590 nm (red) in HEK293 cells (AID 720679). A digest of the protocol:
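Red-channel autofluorescence (Ex/Em 540/590 nm; Rose Bengal sodium reference) was measured after overnight 37C, 5% CO2 exposure of attached HEK293 cells, 2,000 per well in medium with 10% dialyzed FBS.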

Assay [8] can be described thus: qHTS assay to test for compound auto fluorescence at 535 nm (green) in HEK293 cells (AID 720680).
Assay [9] can be described thus: qHTS assay to test for compound auto fluorescence at 460 nm (blue) in HEK293 cell free culture (AID 720681). In short, it runs like this: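 Blue fluorescence (Ex 405/Em 460 nm, triamterene-equivalent) was read immediately after pin transfer of compound or DMSO into medium (DMEM, 10% FBS) without cells.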
A short description of assay [10]: qHTS assay to test for compound auto fluorescence at 535 nm (green) in HEK293 cell free culture (AID 720682). In short, it runs like this:
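Steps: dispense DMEM/10% FBS into empty wells; pin in compound or DMSO; measure fluorescence at 485/535 nm. Values are fluorescein equivalents.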

Assay [11] can be described thus: qHTS assay to test for compound auto fluorescence at 590 nm (red) in HEK293 cell free culture (AID 720683). In short, it runs like this:
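Red-channel autofluorescence of compounds in culture medium (DMEM, 10% FBS), no cells, measured at 540/590 nm. Rose Bengal sodium is the reference fluorophore for equivalence.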

Assay [12] can be described thus: qHTS assay to test for compound auto fluorescence at 590 nm (red) in HepG2 cell free culture (AID 720684). A digest of the protocol:
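Steps: dispense MEM/10% FBS medium, no cells; pin compound or DMSO vehicle; read red channel, Ex/Em 540/590 nm. Output given as Rose Bengal sodium equivalents.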

Assay [13] is described as follows: qHTS assay to test for compound auto fluorescence at 460 nm (blue) in HepG2 cell free culture (AID 720685). A digest of the protocol: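 Compound (23 nL) or DMSO pinned into cell-free MEM with 10% FBS; blue fluorescence read at 405/460 nm excitation/emission, expressed as auto-fluorescence equivalency to triamterene.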
Assay [14] can be described thus: qHTS assay to test for compound auto fluorescence at 535 nm (green) in HepG2 cell free culture (AID 720686).
Assay [15] in a line: qHTS assay to test for compound auto fluorescence at 460 nm (blue) in HepG2 cells (AID 720687). In short, it runs like this:
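Blue-channel autofluorescence (Ex/Em 405/460 nm, triamterene-equivalent) was measured after 1 hr compound exposure at 37 C, 5% CO2. Cells were HepG2, plated overnight at 37 C in MEM plus 10% FBS.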

Assay [16] concerns the target Glucocorticoid receptor (Homo sapiens) (UniProt P04150). In words: qHTS assay to identify small molecule agonists of the glucocorticoid receptor (GR) signaling pathway (AID 720691; active = well fitted activation curve with a large enough effect in the signal ratio in the repeat runs, not every such curve was filed as active; inconclusive = weak or mixed curves, or effect the other way; inactive = no such curve, though single readings can be large or run the other way; the % refers to the signal ratio; note: potency is the fitted concentration of half-maximal effect). In short, it runs like this: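 GR-bla HeLa cells carrying a GRE-driven beta-lactamase reporter, exposed to compounds for 18 h at 37 C. Reporter activation read as fluorescence after 2 h with LiveBLAzer B/G FRET substrate at room temperature.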

A short description of assay [17]: qHTS assay for small molecule agonists of the p53 signaling pathway - cell viability (AID 651633; calls by dose curve; note: nearly all actives have a fitted effect of over 30% in size; note: potency is the fitted concentration of half-maximal effect). A digest of the protocol: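 Viability counter-read: CellTiter-Glo luminescence (30 min, room temperature) in the same p53RE-bla plates. These plates had been exposed to compounds for 16 h at 37 C.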
A short description of assay [18]: qHTS assay for small molecule disruptors of the mitochondrial membrane potential - cell viability (AID 720634; calls by dose curve;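 note: human HepG2 liver cancer cells; series mostly up to about 83 µM; nearly all actives have a fitted effect of over 20% in size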). A digest of the protocol:
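HepG2 cells, 2,000 per well, attached overnight, then treated 1 hr at 37 C, 5% CO2. Viability read as ATP by CellTiter-Glo luminescence after 30 min at room temperature. Read in the same wells as the m-MPI membrane-potential dye assay.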

The target of assay [19] is Glucocorticoid receptor (Homo sapiens) (UniProt P04150). Nature of the assay: qHTS assay to identify small molecule antagonists of the glucocorticoid receptor (GR) signaling pathway (AID 720692; active = well fitted inhibition curve with a large enough effect in the signal ratio in the repeat runs, not every such curve was filed as active; inconclusive = weak or mixed curves, or effect the other way; inactive = no such curve, though single readings can be large or run the other way; the % refers to the signal ratio). In short, it runs like this: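 GR-bla HeLa cells carrying a GRE-driven beta-lactamase reporter received compound after 4 h plating, then dexamethasone (5 nM final). After 18 h at 37C, the FRET substrate was loaded for 2 h at room temperature and fluorescence read.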
Chain of Glucocorticoid receptor (Homo sapiens) (P04150 whole entry, looked up): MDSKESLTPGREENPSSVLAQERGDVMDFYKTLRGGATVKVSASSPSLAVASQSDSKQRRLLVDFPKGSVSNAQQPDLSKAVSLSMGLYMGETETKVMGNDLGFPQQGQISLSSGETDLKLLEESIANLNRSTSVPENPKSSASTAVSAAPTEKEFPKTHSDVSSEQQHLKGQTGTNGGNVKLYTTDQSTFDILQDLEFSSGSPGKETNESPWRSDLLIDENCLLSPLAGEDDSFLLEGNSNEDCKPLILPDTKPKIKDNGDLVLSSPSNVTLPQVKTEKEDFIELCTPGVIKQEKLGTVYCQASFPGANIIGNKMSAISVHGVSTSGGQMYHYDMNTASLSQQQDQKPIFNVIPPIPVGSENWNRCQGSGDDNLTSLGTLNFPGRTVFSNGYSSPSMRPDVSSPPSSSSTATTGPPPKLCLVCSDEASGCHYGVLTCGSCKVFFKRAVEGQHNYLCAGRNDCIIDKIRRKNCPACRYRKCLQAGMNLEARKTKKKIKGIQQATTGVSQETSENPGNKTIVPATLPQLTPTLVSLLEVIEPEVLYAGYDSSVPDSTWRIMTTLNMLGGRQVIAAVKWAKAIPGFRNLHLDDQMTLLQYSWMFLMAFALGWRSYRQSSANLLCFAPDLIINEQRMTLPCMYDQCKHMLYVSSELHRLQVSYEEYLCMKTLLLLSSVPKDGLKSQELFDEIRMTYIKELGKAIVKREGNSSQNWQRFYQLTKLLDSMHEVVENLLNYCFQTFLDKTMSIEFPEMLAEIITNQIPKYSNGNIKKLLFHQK

The structures appear in SMILES notation. Several values for one entry are separate records, joined by “and”; a condition that tells them apart may be missing. Equal entries are not always repeated. Activity calls are given as the source filed them. Unless noted, calls come from the whole dose curve; as a rule, active = well fitted curve in the direction sought with a large enough effect in the repeat runs; inconclusive = weak or mixed curves; inactive = no such curve, though single readings can be large; an effect the other way counts as inactive or inconclusive.

For `Cc1cc(-c2ccc(N=Nc3cc(S(=O)(=O)O)c4ccccc4c3N)c(C)c2)ccc1N=Nc1cc(S(=O)(=O)O)c2ccccc2c1N`, the Potency entry in assay [1], in [2], in assay [4], in assay [5], in assay [6] and in assay [7] was “inactive” throughout. In addition, the Potency result in [8], in assay [9], in assay [10], in [11], in assay [12] and in [13] was “inactive” in each case. Besides, the Potency result in assay [14], in [15] and in assay [16] was “inactive” each time. Besides, the Potency in assay [3] is 12.3 µM (active).
With `O=C1NC(=O)[C@@H]2CC=CC[C@H]12`, the Potency entry in assay [17], in [2], in assay [18], in assay [3], in assay [4] and in assay [5] was “inactive” throughout. Further, the Potency entry in [6], in assay [7], in assay [8], in [9], in assay [10] and in assay [11] was “inactive” each time. For the same compound, the Potency entry in [12], in assay [13], in assay [14], in assay [15], in assay [16] and in assay [19] was “inactive” in each case.
With `C=C(C)c1cccc(C(=C)C)c1`, the Potency entry in assay [17], in assay [2], in assay [18], in assay [3], in assay [4] and in [5] was “inactive” in each case. Moreover, the Potency result in assay [6], in assay [7], in assay [8], in assay [9], in assay [10] and in assay [11] was “inactive” in each case. Besides, the Potency result in assay [12], in assay [13], in assay [14], in assay [15], in [16] and in assay [19] was “inactive” throughout.
For the compound `CCCCOC(=O)CO`, the Potency entry in assay [17], in assay [2], in assay [18], in assay [3], in assay [4] and in [5] was “inactive” in each case. In addition, the Potency result in assay [6], in assay [7], in assay [9], in [10], in assay [11] and in assay [12] was “inactive” in each case. The Potency result in [13], in assay [14], in [15], in assay [16] and in [19] was “inactive” in each case.
With `CC(C)(C)c1ccc(C(O)CCCN2CCC(C(O)(c3ccccc3)c3ccccc3)CC2)cc1` (stereo unspecified), in [17], the Potency is 29.8 µM (active) and 18.8 µM (active). Also, the Potency result in assay [18], in assay [4], in [5], in assay [6], in [7] and in [8] was “inactive” each time. The Potency entry in [9], in assay [10], in assay [11], in assay [12], in assay [13] and in assay [14] was “inactive” in each case. Besides, the Potency entry in assay [15], in assay [16] and in [19] was “inactive” throughout.
With `CCC(C)n1ncn(-c2ccc(N3CCN(c4ccc(OC[C@H]5CO[C@](Cn6cncn6)(c6ccc(Cl)cc6Cl)O5)cc4)CC3)cc2)c1=O` (stereo partly specified), the Potency entry in [17], in [18], in assay [4], in assay [5], in assay [7] and in assay [8] was “inactive” each time. Further, the Potency entry in assay [9], in assay [10], in assay [11], in assay [12], in assay [13] and in assay [14] was “inactive” each time. Further, the Potency entry in [15] was “inactive”.
For `Cc1ccc(O)c(N)c1`, the Potency entry in assay [18], in [4], in assay [5], in assay [7], in assay [8] and in assay [9] was “inactive” each time. In addition, the Potency result in assay [10], in assay [11], in assay [12], in [13], in [14] and in [15] was “inactive” throughout. Further, the Potency result in assay [16] and in assay [19] was “inactive” throughout.
For `COc1cccc2c1C(=O)c1c(O)c3c(c(O)c1C2=O)C[C@@](O)(C(C)=O)C[C@@H]3O[C@H]1C[C@H](N)[C@H](O)[C@H](C)O1`, the Potency in [2] was 9.44 µM (active) and 30.8 µM (active); in [3], 1.5 µM (active) and 4.35 µM (active); in assay [16] it was 3.01 µM [inconclusive] (active) and 49.3 µM [inconclusive] (active). For the same compound, the Potency entry in assay [18], in assay [6], in assay [7], in assay [9], in assay [10] and in assay [11] was “inactive” in each case. Besides, the Potency result in assay [12], in assay [13], in [14] and in assay [15] was “inactive” each time.
On to `CCC(=O)C(=O)CC`, for which the Potency result in [17], in assay [2], in assay [18], in assay [4], in assay [5] and in [6] was “inactive” throughout. Further, the Potency entry in [7], in assay [8], in assay [9], in assay [10], in [11] and in assay [12] was “inactive” in each case. In addition, the Potency result in [14] and in assay [15] was “inactive” each time.
Consider `Cc1cc(C)c(/C=C2\C(=O)Nc3ccccc32)[nH]1`, for which the Potency was 2.66 µM (active) in [17] and 10.6 µM (active) in [3]. The Potency result in assay [2], in assay [18], in assay [4], in [5], in [6] and in assay [7] was “inactive” in each case. The Potency entry in assay [8], in [9], in assay [10], in [11], in [12] and in [15] was “inactive” throughout.
As to `CCCNCCC`, the Potency entry in assay [17], in assay [2], in [18], in assay [3], in assay [4] and in [5] was “inactive” each time. Moreover, the Potency result in assay [6], in assay [7], in [8], in assay [9], in assay [10] and in [11] was “inactive” in each case. The Potency entry in [12], in assay [13], in assay [14], in assay [15], in assay [16] and in [19] was “inactive” in each case.
